Results on 87 compounds are retold here after PubChem BioAssay AID463173 (ICCB-Longwood Screening Facility, Harvard Medical School, 2010).

The whole screen tested about 52,000 compounds, of which about 4,300 (8.3%) were called active. The sample holds actives, similar compounds and a random draw of the others, so the mix is not that of the screen. Unmarked numbers belong to inactive results. No stated cut-off is given here; in the data, active means survival mostly below about 52% (no sharp cut-off); inactive means mostly above about 56%.

The test system of this assay is DeltatarO mutant. As to the kind of experiment: growth inhibition of S. aureus wild type versus tarO mutant, primary screen, teichoic acid synthesis inhibitors, RN4220, OD600 (AID 463173). The note with it: OD600, 18 h, active compounds read low, screened at 18.75 µg/mL (by protocol).
For the compound `O=C(CSc1c2c(nc3ccccc13)CCC2)Nc1ccc(F)cc1F`, the survival was 69%.

Regarding `CCOC(=O)c1[nH]c2c(c1Cc1ccccc1C)C(=O)CC(c1cc(OC)ccc1OC)C2` (configuration not stated), the survival was 82%.

Regarding `Cc1ccccc1NC(=O)c1c(C)oc2ccc(O)c(CN3CCN(C)CC3)c12`, the survival is 77%.

In the case of `CC(C)NC(=O)CSc1nnc(Cc2ccccc2)n1Cc1ccco1`, the survival is 40% (active).

Turning to `FC(F)(F)c1nnc2c3ccccc3nc(-c3ccccc3)n12`, the survival is 29% (active).

Turning to `O=C(NCc1ccccc1)c1ccc2c(c1)CCN2S(=O)(=O)c1ccc(Cl)cc1`, the survival is 73%.

For the compound `Cc1ccccc1C(=O)Nc1nnc(S(=O)(=O)N2CCCc3ccccc32)s1`, the survival is 96%.

For `CC(=O)c1ccc(N2CCN(c3nc4ccccc4c4nc(-c5cccc(C)c5)nn34)CC2)cc1`, the survival is 41% (active).

With `N#Cc1ccccc1CSc1nnc(-c2ccccc2)o1`, the survival was 61%.

For `Cc1oc(-c2ccc(Cl)cc2)nc1CN1CCCC(C(=O)NCc2ccc(Cl)cc2)C1` (configuration not stated), the survival was 59%.

Take `CC(NC(=O)c1cc(-c2ccc(Cl)cc2)on1)c1ccccc1` (configuration not stated): the survival is 142%.

For the compound `CCOc1ccc(-c2cn3c(n2)sc2cc(C(=O)NCCCN4CCCCC4)ccc23)cc1`, the survival was -1% (active).

As for `COC(=O)c1cc2sc(C)cc2n1Cc1ccc(F)cc1Cl`, the survival is 76%.

As for `CSc1oc(-c2ccc(F)cc2)nc1S(=O)(=O)c1ccc(Br)cc1`, the survival was 41% (active).

As to `COc1ccc(N2CCN(C(=O)c3cc4sccc4n3Cc3ccccc3)CC2)cc1`, the survival is 92%.

`COc1ccccc1N1CCN(c2nc(-c3ccc(C)cc3)nc3ccccc23)CC1`: the survival was 83%.

Regarding `COCCN1C(=O)N(c2cccc(OC)c2)C(=O)C1CC(=O)Nc1ccccc1` (configuration not stated), the survival is 139%.

For the compound `COC(=O)c1ccccc1NC(=O)CSc1nc2sc3c(c2c(=O)[nH]1)CCCC3`, the survival is 61%.

Consider `CCCCN(CC)C(=O)C1CCC(CNS(=O)(=O)c2cccc3nsnc23)CC1` (configuration not stated), for which the survival was 83%.

With `Cn1nnnc1SCCCNCc1cccc(OCc2ccc(F)cc2)c1`, the survival was 115%.

With `O=C(Nc1c(C(=O)N2CCN(c3ccccc3F)CC2)oc2ccccc12)c1ccc(Br)o1`, the survival is 80%.

As to `Cc1ccc(CNS(=O)(=O)c2ccc3[nH]c4c(c3c2)CCCC4)cc1`, the survival is 84%.

As to `CCCS(=O)(=O)N1CC(=O)N(c2ccc(C)cc2C)C(C)(C(=O)NC2CCCCCC2)C1` (configuration not stated), the survival was 67%.

Turning to `Cc1ccc(-n2ncc3c(N4CCN(CCO)CC4)ncnc32)cc1Cl`, the survival is 101%.

On to `COc1cccc(/C=C(\C#N)C(=O)Nc2ccc(NC(C)=O)cc2)c1OC`, for which the survival is 89%.

For the compound `CCOc1cc(CNC(=O)c2cc(-c3ccccc3)n[nH]2)cc(OCC)c1OCC`, the survival was 98%.

As for `O=C(NCCSc1c(-c2ccc(Cl)cc2)[nH]c2ccccc12)c1ccc(S(=O)(=O)N2CCOCC2)cc1`, the survival was 68%.

For the compound `CCCCc1nn2c(=O)cc(COC(=O)c3ccccc3C)nc2s1`, the survival is 83%.

For the compound `Cc1cc(-n2c(C)nc3ccccc3c2=O)ccc1NC(=O)c1ccccc1[N+](=O)[O-]`, the survival is 69%.

In the case of `CN(C)S(=O)(=O)c1ccc2c(c1)nnn2CCNC(=O)Nc1ccc(Br)cc1`, the survival is 83%.

`Cc1cc2nn(-c3ccc(F)cc3)nc2cc1NC(=O)c1cccc2c(Cl)cccc12`: the survival is 59%.

Consider `Cc1ccc(C)c(S(=O)(=O)c2nnn3c2nc(Nc2ccc(C)c(C)c2)c2sccc23)c1`, for which the survival is 77%.

Consider `CC(=O)c1cccc(NC(=O)Cn2c(SCC(=O)Nc3ccc(F)cc3)nc3ccccc32)c1`, for which the survival was 20% (active).

For the compound `CCn1c2ccccc2c2cc(CN3CCN(Cc4ccccc4Cl)CC3)ccc21`, the survival was -1% (active).

Consider `CCOc1ccccc1NC(=O)c1c(NC(=O)C(C)Oc2cccc(Cl)c2)sc2c1CCCCC2` (configuration not stated), for which the survival was 64%.

As for `COc1cc(OC)c(NC(=O)Nc2nnc(N(C)C3CCCCC3)s2)cc1Cl`, the survival is 23% (active).

On to `O=C(C1CCN(c2ncnc3c2nc2n3CCCCC2)CC1)N1CCN(c2ccccc2)CC1`, for which the survival is 72%.

For the compound `C=Cc1ccc(CSc2nc(-c3ccc(Cl)cc3)nc3c2Cc2c(CO)cnc(C)c2O3)cc1`, the survival was 70%.

With `Nc1nnc2c(Nc3ccccc3)nc3nonc3n12`, the survival is 86%.

`CCOc1ccc(NC(=O)CN(c2ccc(Cl)cc2C)S(=O)(=O)c2ccccc2)cc1`: the survival is 45% (active).

Turning to `CC1(C)CC(=O)c2cc(C(=O)Nc3ccc(Br)cc3)c(=O)n(-c3ccc(Cl)cc3)c2C1`, the survival is 42% (active).

Regarding `CCOC(=O)c1ccccc1NC(=O)c1sc2nc3n(c(=O)c2c1C)CCCCC3`, the survival was 37% (active).

Take `CCN(c1cccc(C)c1)S(=O)(=O)c1c(C)nc2sc(C)cn2c1=O`: the survival was 73%.

With `CCc1nc2sc3c(N4CCC(C)CC4)ncnc3c2c2c1CCCC2`, the survival was 134%.

With `Cc1ccc(C)c(NS(=O)(=O)c2cc3c(cc2Cl)NC(=O)CO3)c1`, the survival is 85%.

As to `Cc1ccccc1NC(=O)c1c(NC(=O)Cc2ccccc2)sc2c1CCC2`, the survival was 29% (active).

With `COc1cccc(Cn2c(=O)n(Cc3ccccc3)c(=O)c3c2c2cc(OC)ccc2n3C)c1`, the survival is 64%.

As to `O=C(NCCCN1CCN(c2ccccc2)CC1)c1cc2c(s1)-c1ccccc1OC2`, the survival is 53%.

Take `CCc1ccccc1NC(=O)CCc1c(C)nc2cc(-c3ccccc3)nn2c1C`: the survival was 59%.

Regarding `COc1ccc(OCC(=O)NCCS(=O)(=O)N2CCN(c3cccc(Cl)c3)CC2)cc1`, the survival was 85%.

With `O=C(C1CCN(c2nc3ccccc3[nH]2)CC1)N1CCN(c2cccc(Cl)c2)CC1`, the survival is 8% (active).

As to `COc1ccc(-c2nn3c(=O)cc(CN4CCN(C(=O)Nc5cc(C)ccc5C)CC4)nc3s2)cc1`, the survival is 99%.

Turning to `O=C(c1ccco1)n1nc(-c2ccc(Cl)cc2)nc1NCc1ccc(F)cc1`, the survival was 80%.

On to `c1ccc(CNc2nc3ccccc3c3nc(-c4ccccc4)nn23)cc1`, for which the survival is 54%.

Consider `CCCC(=O)Nc1cccc(-c2cn3c(C)csc3n2)c1`, for which the survival was -5% (active).

Regarding `Cc1ccc(C2C=C(c3ccc(Cl)cc3)Nc3nc(NS(=O)(=O)c4ccccc4)nn32)cc1` (configuration not stated), the survival was 62%.

Regarding `COc1ccc(CC(=O)N2N=C(c3ccncc3)CC2(O)C(F)(F)F)cc1` (configuration not stated), the survival was 104%.

As for `Cc1ccc(CN2CCC(CNc3ncnc4onc(-c5ccc(F)cc5)c34)CC2)cc1`, the survival was -2% (active).

`CSc1ccc(CCNC(=O)CCc2c(C)nc3c(c(C)nn3-c3ccc(C)c(C)c3)c2C)cc1`: the survival was 91%.

As for `COc1cc(C2C(C(=O)Nc3ccccc3C)=C(C)Nc3nc(SCc4cc(C)ccc4C)nn32)ccc1O` (configuration not stated), the survival is 105%.

In the case of `O=C(CCn1cnc2onc(-c3ccc(F)cc3)c2c1=O)N1CCN(c2ccccc2F)CC1`, the survival is -4% (active).

In the case of `Cc1ccc(-c2nc3sc(CCNC(=O)c4ccc(F)c(F)c4)c(C)n3n2)cc1`, the survival is 76%.

Take `COc1ccc(N2CCN(Cc3nc4c(c(=O)[nH]c(=O)n4C)n3Cc3ccccc3F)CC2)cc1`: the survival was 119%.

For `CSc1nn(Cc2ccc(F)cc2)c(N)c1S(=O)(=O)c1ccc(Cl)cc1`, the survival was 101%.

In the case of `Cc1cc(O)c2c(C)c(CC(=O)NCc3ccccc3Cl)c(=O)oc2c1`, the survival is 62%.

Regarding `CC(C)(C)Nc1nc(OCC#N)nc(N2CCOCC2)n1`, the survival was 113%.

Consider `Cc1ccc2c(CC(=O)N(Cc3ccc(Cl)cc3)Cc3ccco3)coc2c1`, for which the survival was 99%.

For the compound `O=S(=O)(c1ccc(-c2cnc(C3CC3)o2)cc1)N1CCN(c2ccccc2F)CC1`, the survival is 87%.

As to `Cc1c(Cl)cccc1Nc1nn2c(=O)c3ccc(C(=O)N(C)Cc4ccccc4)cc3nc2s1`, the survival is 81%.

For the compound `COc1ccc(OCC(=O)Nc2nnc(S(=O)(=O)N3CCc4ccccc43)s2)cc1`, the survival was 70%.

For `CCN1CCN(C(=O)c2ccc3c(c2)N(Cc2ccccc2F)C(=O)c2ccccc2S3=O)CC1` (configuration not stated), the survival was 105%.

Turning to `Cc1cc(=O)[nH]c2nnc(SCC(=O)Nc3cc(C(F)(F)F)ccc3Cl)n12`, the survival was 116%.

For `CCCCn1c2ccc(F)cc2c2nnc(SCCN(CC)CC)nc21`, the survival is 178%.

As to `CCOC(=O)c1ccc(NC(=O)CSc2nccn2Cc2ccc(OC)cc2)cc1`, the survival is 79%.

In the case of `CCCOc1ccc(C2c3c(oc4ccccc4c3=O)C(=O)N2c2nc(C)c(C(=O)OCC)s2)cc1` (configuration not stated), the survival is 60%.

Turning to `Fc1ccc(-n2ncc3c(Nc4cccc(Cl)c4)ncnc32)cc1`, the survival was 67%.

In the case of `Cc1ccccc1Cn1nnc2sc3c(c2c1=O)CCCC3`, the survival is -1% (active).

Regarding `COc1ccc(CN(C)c2ccc(-c3nc(-c4ccccc4)no3)cc2[N+](=O)[O-])cc1`, the survival is 71%.

For `CCSc1ccccc1C(=O)N1CCN(c2nc3ccccc3s2)CC1`, the survival is 92%.

Consider `COC(=O)c1ccc(C2c3c(oc4ccccc4c3=O)C(=O)N2c2nc(C)c(C(=O)OC)s2)cc1` (configuration not stated), for which the survival is 71%.

`O=C(Nc1ccc(Cl)c(-c2nc3cc(Cl)ccc3o2)c1)c1cc([N+](=O)[O-])ccc1N1CCOCC1`: the survival was 111%.

Take `CC(NC(=O)c1ccc2c(c1)N(Cc1ccc(Cl)cc1)C(=O)c1ccccc1S2=O)c1ccccc1` (configuration not stated): the survival is 73%.

As for `CC(=O)Nc1nonc1-c1nnc(SCC(=O)Nc2ccc(F)cc2F)n1-c1ccccc1`, the survival is 13% (active).

`CC(=O)N(Cc1cccnc1)c1nc2c(C)c(C)ccc2s1`: the survival is 72%.

`CCOc1ccc(C2CC(c3c(O)n(C4CCCCC4)c(=O)[nH]c3=O)=Nc3ccccc3S2)cc1` (configuration not stated): the survival is 47%.

With `CCCCC(CC)C(=O)Nc1nnc(C(C)C)s1` (configuration not stated), the survival was 91%.

Consider `CCOC(=O)c1nc(Nc2ccc(C(=O)OC(C)C)cc2)c2ccccc2n1`, for which the survival was 68%.
